From PubChem BioAssay (EPA / NIEHS) come the findings set out here.

Read-out in experiment [1]: Collagen I, COL1A1 (gene 1277)
The experiment can be described thus: BSK_MyoF_CollagenI: BioMAP Diversity Plus: MyoF Assay for Collagen I Biomarker Activity (AID 2284238). To be noted: primary human lung fibroblasts. A digest of the protocol: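 Primary human lung fibroblasts (MyoF system) treated 24 h; Collagen I quantified by ELISA and fitted in positive direction against DMSO. Parallel SRB total-protein staining assessed overt cytotoxicity.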

Experiment [2] in a line: CCTE_Mundy_HCI_hNP1_Casp3_7: CCTE's Caspase-Glo 3/7 Assay in human neuroprogenitor cells for Apoptosis, Mundy Lab (AID 2284240). Summed up:
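Apoptosis is scored by activated caspase-3/7 luminescence in WA09-derived neural progenitor cells, measured 26.5 h after chemical dosing. Values represent gain of signal relative to DMSO vehicle.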

Experiment [3] is described as follows: CCTE_Mundy_HCI_hNP1_CellTiter: CCTE's Cell Titer-Glo 2 Assay in human neuroprogenitor cells for Viability, Mundy Lab (AID 2284241; active means hit-call score of the fitted dose curve at least 0.9, where 1 is the maximum;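 on AC50: a hit is a drop in ATP luminescence versus DMSO meaning reduced viability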). A digest of the protocol:
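Human neural progenitor cells (hNP1, WA09-derived) were plated on poly-L-ornithine/laminin and grown 40 to 44 hours at 37 °C, 5% CO2 before chemical addition. Twenty-four hours later, ATP was measured by CellTiter-Glo luminescence; loss of signal versus DMSO indicates reduced viability.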

Read-out in experiment [4]: Interleukin 17F (IL17F), IL17F (gene 112744)
Briefly: BSK_BT_xIL17F: BioMAP Diversity Plus: BT Assay for Interleukin 17F (IL17F) Biomarker Activity (AID 2284243). To be noted: primary human B cells with PBMC. Summed up:
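Human PBMC co-cultured with B cells, compound exposure 24 h; secreted IL-17F quantified by Luminex xMAP, referenced to DMSO control. PBMC viability measured in parallel by Alamar Blue reduction.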

Read-out in experiment [5]: Actin alpha 1 (ACTA1), ACTA1 (gene 58)
Briefly: BSK_MyoF_ACTA1: BioMAP Diversity Plus: MyoF Assay for Actin alpha 1 (ACTA1) Biomarker Activity (AID 2284244). The following applies: primary human lung fibroblasts. A digest of the protocol: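 MyoF fibroblast system (human lung); a-SMA quantified via ELISA at 24 h; DMSO-normalised, gain-of-signal endpoint.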

Read-out in experiment [6]: Interleukin 2 (IL2), IL2 (gene 3558)
Briefly: BSK_BT_xIL2: BioMAP Diversity Plus: BT Assay for Interleukin 2 (IL2) Biomarker Activity (AID 2284245). The following applies: primary human B cells with PBMC. A digest of the protocol: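 Co-cultures of primary human B cells and PBMC are treated with chemical and sampled at 24 h. IL-2 secretion is quantified by Luminex xMAP, with DMSO-treated wells as baseline.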

Read-out in experiment [7]: Collagen IV, COL4A1 (gene 1282)
The experiment can be described thus: BSK_MyoF_CollagenIV: BioMAP Diversity Plus: MyoF Assay for Collagen IV Biomarker Activity (AID 2284247). The following applies: primary human lung fibroblasts. Summed up:
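Lung fibroblasts (human primary) treated with chemicals were assayed after 24 h for Collagen IV using an ELISA, with DMSO serving as negative control and baseline for a positive-direction fit.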

Read-out in experiment [8]: Monokine induced gamma interferon (MIG), CXCL9 (gene 4283)
Briefly: BSK_KF3CT_MIG: BioMAP Diversity Plus: KF3CT Assay for Monokine induced gamma interferon (MIG) Biomarker Activity (AID 2284248). The following applies: primary human keratinocytes with fibroblasts. Summed up: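 Human keratinocyte–foreskin fibroblast co-culture; MIG measured by ELISA 24 h after chemical dosing, fitted upward versus DMSO. Cytotoxicity was assessed in parallel cultures by SRB total-protein staining read at 560 nm.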

Read-out in experiment [9]: Vascular cell adhesion molecule 1 (VCAM1), VCAM1 (gene 7412)
The experiment can be described thus: BSK_BF4T_VCAM1: BioMAP Diversity Plus: BF4T Assay for Vascular cell adhesion molecule 1 (VCAM1) Biomarker Activity (AID 2284249). The following applies: primary human bronchial epithelial cells with fibroblasts. A digest of the protocol:
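Cell-surface VCAM-1 quantified by ELISA after 24 h chemical exposure of human bronchial epithelial/dermal fibroblast co-cultures, with SRB staining in parallel wells for cytotoxicity; DMSO baseline, positive-direction fitting.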

Read-out in experiment [10]: Collagen I, COL1A1 (gene 1277)
Briefly: BSK_hDFCGF_CollagenI: BioMAP Diversity Plus: hDFCGF Assay for Collagen I Biomarker Activity (AID 2284250). The following applies: primary human foreskin fibroblasts. A digest of the protocol:
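Readout: Collagen I by ELISA after 24 h compound treatment of primary human foreskin fibroblasts. Endpoint analysed for increases relative to DMSO; total protein by SRB in parallel wells flagged cytotoxicity.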

Read-out in experiment [11]: Interferon-inducible T-cell alpha chemoattractant (ITAC), CXCL11 (gene 6373)
Briefly: BSK_hDFCGF_ITAC: BioMAP Diversity Plus: hDFCGF Assay for Interferon-inducible T-cell alpha chemoattractant (ITAC) Biomarker Activity (AID 2284251). To be noted: primary human foreskin fibroblasts. Summed up:
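I-TAC levels were read by ELISA on human dermal foreskin fibroblast primary cultures 24 h after dosing, analysed against DMSO in the positive direction. Cytotoxicity was assessed alongside by sulforhodamine B total-protein staining.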

Read-out in experiment [12]: Plasminogen activator inhibitor-1 (PAI1), SERPINE1 (gene 5054)
Briefly: BSK_KF3CT_PAI1: BioMAP Diversity Plus: KF3CT Assay for Plasminogen activator inhibitor-1 (PAI1) Biomarker Activity (AID 2284252). The following applies: primary human keratinocytes with fibroblasts. A digest of the protocol:
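In this co-culture of primary human keratinocytes and foreskin fibroblasts, PAI-1 was measured by ELISA at 24 h and fitted upward from DMSO.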

Read-out in experiment [13]: Monocyte Chemoattractant Protein-1 (MCP1), CCL2 (gene 6347)
The experiment can be described thus: BSK_IMphg_MCP1: BioMAP Diversity Plus: IMphg Assay for Monocyte Chemoattractant Protein-1 (MCP1) Biomarker Activity (AID 2284253). To be noted: primary human endothelial cells with macrophages. A digest of the protocol: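 ELISA readout of MCP-1 at 24 hours in IMphg co-cultures of venular endothelial cells and macrophages, normalised to DMSO; parallel cultures stained with sulforhodamine B for overt cytotoxicity.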

Read-out in experiment [14]: Interleukin-8 (IL8), CXCL8 (gene 3576)
Briefly: BSK_KF3CT_IL8: BioMAP Diversity Plus: KF3CT Assay for Interleukin-8 (IL8) Biomarker Activity (AID 2284254). To be noted: primary human keratinocytes with fibroblasts. Summed up: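 Human keratinocyte/foreskin fibroblast co-culture dosed 24 h; IL-8 measured by ELISA relative to DMSO. Parallel cultures stained with SRB for total protein to flag cytotoxicity.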

Read-out in experiment [15]: Plasminogen activator inhibitor-1 (PAI1), SERPINE1 (gene 5054)
The experiment can be described thus: BSK_MyoF_PAI1: BioMAP Diversity Plus: MyoF Assay for Plasminogen activator inhibitor-1 (PAI1) Biomarker Activity (AID 2284256).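 Further: PAI-1 read 24 h after compound addition.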 To be noted: primary human lung fibroblasts. A digest of the protocol: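 Primary human lung fibroblasts treated with chemical for 24 h; PAI-1 levels quantified by ELISA relative to DMSO. Cytotoxicity was assessed in parallel cultures by SRB total-protein staining (0.1% SRB after 10% TCA fixation, 560 nm).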

Read-out in experiment [16]: CD69, CD69 (gene 969)
The experiment can be described thus: BSK_IMphg_CD69: BioMAP Diversity Plus: IMphg Assay for CD69 Biomarker Activity (AID 2284257). To be noted: primary human endothelial cells with macrophages. A digest of the protocol:
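Readout is ELISA for CD69 in primary human venular endothelial cell/macrophage co-culture, taken at 24 h post-dosing. SRB staining of parallel cultures gauged overt cytotoxicity; signal increase versus DMSO defined activity.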

Read-out in experiment [17]: Eotaxin 3, CCL26 (gene 10344)
Briefly: BSK_BF4T_Eotaxin3: BioMAP Diversity Plus: BF4T Assay for Eotaxin 3 Biomarker Activity (AID 2284258). To be noted: primary human bronchial epithelial cells with fibroblasts. Summed up: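 ELISA measurement of Eotaxin-3 after 24 h chemical exposure in a bronchial epithelial/dermal fibroblast co-culture, with DMSO as baseline. Parallel SRB staining (0.1% SRB after 10% TCA fixation, 560 nm) flagged overt cytotoxicity.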

Read-out in experiment [18]: Monocyte Chemoattractant Protein-1 (MCP1), CCL2 (gene 6347)
Briefly: BSK_BF4T_MCP1: BioMAP Diversity Plus: BF4T Assay for Monocyte Chemoattractant Protein-1 (MCP1) Biomarker Activity (AID 2284259). The following applies: primary human bronchial epithelial cells with fibroblasts. A digest of the protocol:
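MCP-1 ELISA readout taken 24 h after dosing in the BF4T system (bronchial epithelial cells plus dermal fibroblasts). Parallel SRB total-protein staining flagged cytotoxicity; DMSO served as baseline, positive fitting direction.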

The nature of experiment [19]: CCTE_Mundy_HCI_Cortical_NOG_BPCount: CCTE's Neurite Outgrowth Assay in rat cortical cells for Branch Point Count, Mundy Lab (AID 2284237).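 On AC50: branch points counted about two days after chemical exposure.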 Summed up:
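Measured 50.33 h after dosing, this morphology endpoint uses rat primary cortical cultures labelled for betaIII-tubulin. Branch points are quantified by high-content imaging, with DMSO as negative control and baseline.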

Experiment [20] can be described thus: CCTE_Mundy_HCI_Cortical_Synap_Neur_Matur_NeuronCount: CCTE's Synaptogenesis and Neurite Maturation Assay in rat cortical cells for Neuron Count, Mundy Lab (AID 2284242; active means hit-call score of the fitted dose curve at least 0.9, where 1 is the maximum;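 on AC50: hits reduce neuron count versus DMSO baseline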). Summed up:
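Measured at DIV 12: fluorescently labelled neurons (Hoechst nuclei, MAP2) in rat primary cortical cultures, counted by high-content imaging. AraC suppressed glia from DIV 5; DMSO served as negative control.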

Each structure is given as a SMILES string. Where “and” joins values, the source holds several entries; their conditions need not be identical. Equal values may be shown once. Records with an inconclusive call do not appear. The source holds several records for some structures; these can differ, active in one and inactive in another. Calls of active or inactive are those of the source. How the source made its calls, unless noted: active means hit-call score of the fitted dose curve at least 0.9, where 1 is the maximum; inactive means score below 0.9.

For `O=C(O)C=CC(F)(C(F)(F)F)C(F)(F)F`, the outcome in experiment [1], in [2], in experiment [3], in experiment [4], in experiment [5] and in experiment [6] was inactive. The outcome in experiment [7], in experiment [8], in experiment [9], in experiment [10], in [11] and in experiment [12] was inactive. The outcome in experiment [13], in experiment [14], in experiment [15], in experiment [16], in experiment [17] and in experiment [18] was inactive. For the same compound, the concentration at half-maximal activity (AC50) in experiment [4] is 219 nM (active).
As for `CO/N=C(/C(=O)OC)c1ccccc1COc1ccccc1C`, the half-maximal activity concentration (AC50) is 14.2 µM (active) in experiment [19], 33.2 µM (active) in [2], 82.5 µM (active) in experiment [3] and 2.98 µM (active) in [20].
For the compound `CCOc1ccc(C(C)(C)COCc2cccc(Oc3ccccc3)c2)cc1`, the result in experiment [19], in [2] and in experiment [3] was inactive. The half-maximal activity concentration (AC50) in [20] is 15 µM (active).
As to `CCC1(c2ccccc2)C(=O)N=C(O)NC1=O` (centres undefined), the call in experiment [19], in [2], in experiment [3] and in experiment [20] was inactive.
With `O=C(O)C(F)(F)OC(F)(F)C(F)(F)OC(F)(F)C(=O)O`, the result in experiment [1], in experiment [2], in [3], in experiment [4], in experiment [5] and in experiment [6] was inactive. Also, the result in experiment [7], in [8], in [9], in [10], in experiment [11] and in [12] was inactive. The result in experiment [13], in experiment [14], in experiment [15], in [16], in experiment [17] and in [18] was inactive.
For the compound `C=CC(=O)OCC(F)(F)C(F)F`, the half-maximal activity concentration (AC50) was 46.7 µM (active) and 44.9 µM (active) in experiment [1]; 12.4 µM (active) and 21.8 µM (active) in [4]; 48.8 µM (active) and 46.5 µM (active) in [5]; 30.6 µM (active) and 34.5 µM (active) in experiment [6]; 45.7 µM (active) in experiment [7]; 52.2 µM (active) in [8]. The AC50 in experiment [9] was 30 µM (active); in experiment [11], 12.7 µM (active) and 18.4 µM (active). Further, the compound was classed as inactive in [2], in experiment [3], in [7], in experiment [8], in [9] and in experiment [10]. In addition, the result in experiment [12], in experiment [13], in [14], in experiment [15], in experiment [16] and in experiment [17] was inactive. Moreover, the result in [18] was inactive.
As for `NC(=O)C(F)(F)C(F)(F)F`, the outcome in [1], in [4], in experiment [5], in [6], in [7] and in [8] was inactive. The outcome in [9], in experiment [10], in experiment [11], in experiment [12], in experiment [13] and in experiment [14] was inactive. Also, the result in [15], in [16], in experiment [17] and in experiment [18] was inactive.
On to `O=P1(N(CCCl)CCCl)NCCCO1` (centres undefined), for which the outcome in [19], in experiment [2] and in experiment [3] was inactive.
